# Article PMC7862700, “An all-to-all approach to the identification of sequence-specific readers for epigenetic DNA modifications on cytosine”
# Assays:
# Assay in all cases: DAPPL (digital affinity profiling via proximity ligation, sequencing); 10 mM Tris-HCl pH 7.5, 50 mM NaCl, 1 mM DTT, 4% glycerol, room temperature, 30 min; GST-TFs on glutathione beads, 16-mer random dsDNA library, 0.1% formaldehyde crosslink after washing; high values mean tight binding
# Conditions in all cases: protein: recombinant; tags: N-terminal GST; dsDNA, one strand shown
# [1] = molecular target: T1, FLI1 (Homo sapiens, UniProt Q01543 1-452)
# T1 sequence: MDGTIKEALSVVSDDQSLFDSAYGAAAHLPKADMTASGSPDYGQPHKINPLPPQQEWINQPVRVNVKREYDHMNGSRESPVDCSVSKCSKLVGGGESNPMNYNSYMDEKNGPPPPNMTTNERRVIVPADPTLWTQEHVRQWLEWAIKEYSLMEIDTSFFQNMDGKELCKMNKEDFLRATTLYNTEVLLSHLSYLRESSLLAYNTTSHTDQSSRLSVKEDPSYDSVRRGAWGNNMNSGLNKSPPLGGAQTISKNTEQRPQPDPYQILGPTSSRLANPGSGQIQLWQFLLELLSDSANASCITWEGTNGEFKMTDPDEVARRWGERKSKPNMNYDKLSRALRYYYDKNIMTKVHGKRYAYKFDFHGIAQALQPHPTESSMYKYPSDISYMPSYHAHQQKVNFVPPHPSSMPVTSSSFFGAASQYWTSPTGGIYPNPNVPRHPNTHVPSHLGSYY
# In short: (§1)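 Binding signal is defined as a hexamer's read frequency for one factor over its frequency for the tag-only sample. To obtain reads, GST-fused human transcription factors were expressed in yeast, captured on glutathione beads, barcoded with DNA and pooled with that sample. Pools met 200 nmole of a 16-mer random double-stranded DNA library in Tris/NaCl/DTT/glycerol buffer for 30 min at room temperature before washing, 0.1% formaldehyde crosslinking, proximity ligation (BsaI/T4 ligase, 1 h, 37 °C), PCR and Illumina NextSeq500 sequencing.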
# [2] = molecular target: T2, ELK1 (Homo sapiens, UniProt P19419 1-428)
# T2 sequence: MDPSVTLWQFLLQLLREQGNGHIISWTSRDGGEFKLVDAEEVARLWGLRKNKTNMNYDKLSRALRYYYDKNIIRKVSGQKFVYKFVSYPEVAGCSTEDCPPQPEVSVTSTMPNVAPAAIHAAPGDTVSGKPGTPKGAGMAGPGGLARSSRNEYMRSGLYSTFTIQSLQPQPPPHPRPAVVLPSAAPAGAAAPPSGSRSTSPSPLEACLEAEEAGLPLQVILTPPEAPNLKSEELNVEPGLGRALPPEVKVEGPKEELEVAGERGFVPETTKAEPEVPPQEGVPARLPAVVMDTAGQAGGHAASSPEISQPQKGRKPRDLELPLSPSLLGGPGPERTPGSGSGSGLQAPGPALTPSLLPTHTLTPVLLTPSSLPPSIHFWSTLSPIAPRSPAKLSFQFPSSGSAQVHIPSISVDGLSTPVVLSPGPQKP
# In short: as §1
# [3] = molecular target: T3, GABPA (Homo sapiens, UniProt Q06546 1-454)
# T3 sequence: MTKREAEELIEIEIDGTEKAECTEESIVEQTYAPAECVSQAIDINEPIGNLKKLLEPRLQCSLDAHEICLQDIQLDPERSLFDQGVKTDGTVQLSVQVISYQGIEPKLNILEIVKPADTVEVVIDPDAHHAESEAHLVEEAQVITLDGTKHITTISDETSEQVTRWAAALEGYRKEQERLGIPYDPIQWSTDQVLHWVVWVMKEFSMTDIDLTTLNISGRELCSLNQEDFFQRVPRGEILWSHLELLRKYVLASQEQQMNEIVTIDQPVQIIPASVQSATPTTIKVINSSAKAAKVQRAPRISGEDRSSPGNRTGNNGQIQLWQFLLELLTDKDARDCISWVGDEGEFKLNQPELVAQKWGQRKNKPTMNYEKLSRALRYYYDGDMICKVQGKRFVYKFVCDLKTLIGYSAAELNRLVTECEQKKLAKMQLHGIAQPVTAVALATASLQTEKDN
# In short: as §1
# [4] = molecular target: T4, ERG (Homo sapiens, UniProt P11308 1-479)
# T4 sequence: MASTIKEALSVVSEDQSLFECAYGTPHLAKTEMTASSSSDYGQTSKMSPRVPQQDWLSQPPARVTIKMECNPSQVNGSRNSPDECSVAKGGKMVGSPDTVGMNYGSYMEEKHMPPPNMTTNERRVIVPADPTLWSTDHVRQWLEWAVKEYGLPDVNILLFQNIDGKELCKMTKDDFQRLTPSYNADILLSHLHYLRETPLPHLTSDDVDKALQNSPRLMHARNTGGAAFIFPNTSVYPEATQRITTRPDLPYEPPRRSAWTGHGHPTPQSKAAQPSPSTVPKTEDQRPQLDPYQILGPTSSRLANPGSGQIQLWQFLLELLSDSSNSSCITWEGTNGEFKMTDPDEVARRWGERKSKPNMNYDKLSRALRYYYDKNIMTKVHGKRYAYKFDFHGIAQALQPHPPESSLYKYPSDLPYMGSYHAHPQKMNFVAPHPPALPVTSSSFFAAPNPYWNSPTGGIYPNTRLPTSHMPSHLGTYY
# In short: as §1
# [5] = molecular target: ELF1 (Homo sapiens, UniProt P32519 1-619)
# Chain of ELF1 (P32519 whole entry): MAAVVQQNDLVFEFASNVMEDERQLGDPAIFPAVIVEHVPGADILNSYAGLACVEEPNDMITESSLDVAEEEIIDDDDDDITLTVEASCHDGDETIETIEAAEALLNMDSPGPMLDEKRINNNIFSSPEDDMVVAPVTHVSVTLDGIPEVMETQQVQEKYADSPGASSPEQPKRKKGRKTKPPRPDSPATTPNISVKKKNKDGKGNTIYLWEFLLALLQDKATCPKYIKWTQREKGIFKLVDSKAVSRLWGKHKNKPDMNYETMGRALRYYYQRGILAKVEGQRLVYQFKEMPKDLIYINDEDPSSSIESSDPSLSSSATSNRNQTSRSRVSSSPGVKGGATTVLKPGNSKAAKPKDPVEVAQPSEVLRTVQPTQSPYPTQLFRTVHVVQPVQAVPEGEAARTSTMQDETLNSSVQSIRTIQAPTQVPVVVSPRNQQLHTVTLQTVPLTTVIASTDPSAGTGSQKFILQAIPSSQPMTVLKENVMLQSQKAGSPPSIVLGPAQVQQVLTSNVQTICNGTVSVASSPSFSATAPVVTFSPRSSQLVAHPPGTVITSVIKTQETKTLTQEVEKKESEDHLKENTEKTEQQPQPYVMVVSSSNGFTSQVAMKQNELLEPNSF
# In short: as §1
# [6] = molecular target: T5, EHF (Homo sapiens, UniProt Q9NZC4 1-300)
# T5 sequence: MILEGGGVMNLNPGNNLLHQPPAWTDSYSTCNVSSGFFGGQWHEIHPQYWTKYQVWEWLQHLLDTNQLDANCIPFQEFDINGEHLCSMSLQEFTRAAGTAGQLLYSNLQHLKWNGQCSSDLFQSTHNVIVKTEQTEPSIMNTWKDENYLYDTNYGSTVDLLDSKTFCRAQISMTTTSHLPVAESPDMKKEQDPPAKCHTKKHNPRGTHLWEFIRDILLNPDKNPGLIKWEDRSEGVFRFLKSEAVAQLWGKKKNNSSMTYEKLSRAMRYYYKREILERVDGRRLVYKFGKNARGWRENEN
# In short: as §1
# [7] = molecular target: SPI1 (Homo sapiens, UniProt P17947 1-270)
# In short: as §1
# [8] = molecular target: SPIB (Homo sapiens, UniProt Q01892 1-262)
# Chain of SPIB (Q01892 whole entry): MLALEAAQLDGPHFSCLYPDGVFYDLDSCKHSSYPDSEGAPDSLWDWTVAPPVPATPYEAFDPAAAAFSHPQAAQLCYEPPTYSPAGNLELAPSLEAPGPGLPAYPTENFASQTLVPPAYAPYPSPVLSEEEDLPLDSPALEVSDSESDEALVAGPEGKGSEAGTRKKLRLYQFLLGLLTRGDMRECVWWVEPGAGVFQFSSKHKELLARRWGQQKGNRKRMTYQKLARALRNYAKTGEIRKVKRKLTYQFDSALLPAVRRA
# In short: as §1
# [9] = molecular target: T6, ELK3 (Homo sapiens, UniProt P41970 1-407)
# T6 sequence: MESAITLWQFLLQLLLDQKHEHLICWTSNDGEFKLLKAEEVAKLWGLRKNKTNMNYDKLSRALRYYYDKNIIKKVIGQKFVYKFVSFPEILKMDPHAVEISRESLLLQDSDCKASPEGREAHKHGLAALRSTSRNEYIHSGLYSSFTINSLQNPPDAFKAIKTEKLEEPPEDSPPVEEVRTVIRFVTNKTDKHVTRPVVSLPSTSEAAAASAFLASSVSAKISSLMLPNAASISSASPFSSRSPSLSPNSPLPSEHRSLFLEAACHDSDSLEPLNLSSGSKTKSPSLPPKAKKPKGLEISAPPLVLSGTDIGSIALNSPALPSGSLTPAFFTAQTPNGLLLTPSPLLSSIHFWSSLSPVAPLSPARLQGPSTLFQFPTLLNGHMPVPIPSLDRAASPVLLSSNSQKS
# In short: as §1
# [10] = molecular target: T7, FEV (Homo sapiens, UniProt Q99581 1-238)
# T7 sequence: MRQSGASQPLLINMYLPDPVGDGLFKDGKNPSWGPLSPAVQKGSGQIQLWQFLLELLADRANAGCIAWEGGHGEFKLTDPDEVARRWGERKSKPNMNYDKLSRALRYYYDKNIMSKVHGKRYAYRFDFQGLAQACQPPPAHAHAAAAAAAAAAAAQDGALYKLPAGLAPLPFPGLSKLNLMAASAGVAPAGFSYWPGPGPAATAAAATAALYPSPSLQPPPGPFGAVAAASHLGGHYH
# In short: as §1
# [11] = molecular target: ETV5 (Homo sapiens, UniProt P41161 1-510)
# Chain of ETV5 (P41161 whole entry): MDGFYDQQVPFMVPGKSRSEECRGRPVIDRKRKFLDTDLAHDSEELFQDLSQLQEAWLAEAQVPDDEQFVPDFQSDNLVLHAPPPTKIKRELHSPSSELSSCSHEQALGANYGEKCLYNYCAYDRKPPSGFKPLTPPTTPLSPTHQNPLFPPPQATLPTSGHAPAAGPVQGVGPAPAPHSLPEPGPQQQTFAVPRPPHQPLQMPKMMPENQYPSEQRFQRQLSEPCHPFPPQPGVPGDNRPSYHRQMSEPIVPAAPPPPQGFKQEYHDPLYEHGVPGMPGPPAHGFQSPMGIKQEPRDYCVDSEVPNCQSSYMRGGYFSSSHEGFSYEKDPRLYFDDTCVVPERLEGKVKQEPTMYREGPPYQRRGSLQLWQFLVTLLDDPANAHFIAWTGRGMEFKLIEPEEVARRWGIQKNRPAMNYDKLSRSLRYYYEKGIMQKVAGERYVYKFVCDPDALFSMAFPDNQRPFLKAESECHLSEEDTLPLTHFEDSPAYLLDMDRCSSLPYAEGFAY
# In short: as §1
# [12] = molecular target: T8, SPIC (Homo sapiens, UniProt Q8N5J4 1-248)
# T8 sequence: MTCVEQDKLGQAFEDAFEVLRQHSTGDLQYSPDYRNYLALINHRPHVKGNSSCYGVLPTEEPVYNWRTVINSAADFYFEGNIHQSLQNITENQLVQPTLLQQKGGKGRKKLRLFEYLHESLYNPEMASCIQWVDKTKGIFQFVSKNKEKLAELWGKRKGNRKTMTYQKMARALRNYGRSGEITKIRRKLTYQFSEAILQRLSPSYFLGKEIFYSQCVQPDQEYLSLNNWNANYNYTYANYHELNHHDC
# In short: as §1
# [13] = molecular target: ELF4 (Homo sapiens, UniProt Q99607 1-663)
# Chain of ELF4 (Q99607 whole entry): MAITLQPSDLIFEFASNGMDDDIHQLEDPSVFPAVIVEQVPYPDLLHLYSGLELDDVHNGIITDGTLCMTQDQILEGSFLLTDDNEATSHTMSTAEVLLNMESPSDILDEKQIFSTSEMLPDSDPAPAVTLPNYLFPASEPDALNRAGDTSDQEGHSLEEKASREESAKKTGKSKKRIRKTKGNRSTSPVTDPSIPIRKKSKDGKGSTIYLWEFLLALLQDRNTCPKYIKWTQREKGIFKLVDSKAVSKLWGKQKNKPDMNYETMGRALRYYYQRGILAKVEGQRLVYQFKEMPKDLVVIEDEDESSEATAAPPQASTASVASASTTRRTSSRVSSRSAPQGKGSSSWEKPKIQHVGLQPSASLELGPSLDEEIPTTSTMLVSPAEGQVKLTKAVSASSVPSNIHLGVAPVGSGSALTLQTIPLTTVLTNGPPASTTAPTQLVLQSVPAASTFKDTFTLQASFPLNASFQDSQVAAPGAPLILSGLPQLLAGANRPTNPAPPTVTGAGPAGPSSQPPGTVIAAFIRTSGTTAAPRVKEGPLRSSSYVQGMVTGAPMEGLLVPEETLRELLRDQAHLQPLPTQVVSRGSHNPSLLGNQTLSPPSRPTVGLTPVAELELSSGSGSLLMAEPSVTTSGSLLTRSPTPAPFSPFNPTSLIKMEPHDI
# In short: as §1
# [14] = molecular target: T9, ELK4 (Homo sapiens, UniProt P28324-2 1-405)
# T9 sequence: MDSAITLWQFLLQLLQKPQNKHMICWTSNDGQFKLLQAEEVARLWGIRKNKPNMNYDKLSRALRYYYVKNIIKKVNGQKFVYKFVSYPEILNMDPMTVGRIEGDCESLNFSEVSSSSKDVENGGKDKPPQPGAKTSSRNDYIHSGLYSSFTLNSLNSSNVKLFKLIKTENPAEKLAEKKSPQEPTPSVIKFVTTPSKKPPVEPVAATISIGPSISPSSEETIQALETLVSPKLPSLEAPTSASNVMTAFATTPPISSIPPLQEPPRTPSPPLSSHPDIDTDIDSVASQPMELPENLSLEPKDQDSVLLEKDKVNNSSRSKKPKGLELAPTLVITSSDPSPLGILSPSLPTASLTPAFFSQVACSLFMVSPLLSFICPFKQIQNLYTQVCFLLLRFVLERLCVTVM
# In short: as §1
# [15] = molecular target: T10, ETV2 (Homo sapiens, UniProt O00321 1-342)
# T10 sequence: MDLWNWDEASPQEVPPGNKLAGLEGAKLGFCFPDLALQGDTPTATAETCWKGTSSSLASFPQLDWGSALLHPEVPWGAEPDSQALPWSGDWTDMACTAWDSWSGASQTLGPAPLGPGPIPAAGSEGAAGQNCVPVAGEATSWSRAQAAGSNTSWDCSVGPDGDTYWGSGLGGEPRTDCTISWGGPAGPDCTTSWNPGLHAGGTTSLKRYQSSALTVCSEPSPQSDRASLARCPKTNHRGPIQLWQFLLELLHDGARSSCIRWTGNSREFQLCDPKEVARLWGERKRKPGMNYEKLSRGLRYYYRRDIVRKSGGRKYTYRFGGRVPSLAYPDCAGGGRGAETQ
# In short: as §1
# [16] = molecular target: T11, ELF3 (Homo sapiens, UniProt P78545 1-371)
# T11 sequence: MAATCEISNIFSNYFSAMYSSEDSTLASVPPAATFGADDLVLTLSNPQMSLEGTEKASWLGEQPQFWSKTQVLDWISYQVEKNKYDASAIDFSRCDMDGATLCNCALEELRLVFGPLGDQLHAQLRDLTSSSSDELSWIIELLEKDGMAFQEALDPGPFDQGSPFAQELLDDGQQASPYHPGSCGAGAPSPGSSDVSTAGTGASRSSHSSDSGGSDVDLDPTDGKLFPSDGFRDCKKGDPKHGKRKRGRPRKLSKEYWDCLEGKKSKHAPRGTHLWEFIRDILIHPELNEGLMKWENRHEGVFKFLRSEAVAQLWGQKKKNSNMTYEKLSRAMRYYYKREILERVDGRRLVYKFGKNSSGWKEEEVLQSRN
# In short: as §1
# [17] = molecular target: ETV1 (Homo sapiens, UniProt P50549 1-477)
# Chain of ETV1 (P50549 whole entry): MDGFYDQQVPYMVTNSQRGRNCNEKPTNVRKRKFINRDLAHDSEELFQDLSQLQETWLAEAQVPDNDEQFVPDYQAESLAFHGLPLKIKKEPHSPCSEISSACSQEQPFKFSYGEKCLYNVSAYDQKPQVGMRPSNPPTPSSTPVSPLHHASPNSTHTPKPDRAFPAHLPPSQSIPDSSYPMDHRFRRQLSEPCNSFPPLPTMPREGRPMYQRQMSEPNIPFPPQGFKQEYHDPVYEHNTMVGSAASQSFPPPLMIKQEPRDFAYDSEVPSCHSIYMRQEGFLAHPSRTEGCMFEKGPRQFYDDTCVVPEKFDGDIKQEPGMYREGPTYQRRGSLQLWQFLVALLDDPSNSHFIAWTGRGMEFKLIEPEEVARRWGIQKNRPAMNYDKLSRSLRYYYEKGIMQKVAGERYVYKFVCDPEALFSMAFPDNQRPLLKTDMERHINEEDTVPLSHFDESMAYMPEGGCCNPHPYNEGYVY
# In short: as §1
Sequence,binding signal [1],binding signal [2],binding signal [3],binding signal [4],binding signal [5],binding signal [6],binding signal [7],binding signal [8],binding signal [9],binding signal [10],binding signal [11],binding signal [12],binding signal [13],binding signal [14],binding signal [15],binding signal [16],binding signal [17]
CCCGGC,"1.15 fold enrichment (6-mer frequency, TF over GST control)","1.25 fold enrichment (6-mer frequency, TF over GST control)","1.1 fold enrichment (6-mer frequency, TF over GST control)","1.15 fold enrichment (6-mer frequency, TF over GST control)","1.17 fold enrichment (6-mer frequency, TF over GST control)","1.06 fold enrichment (6-mer frequency, TF over GST control)","1.13 fold enrichment (6-mer frequency, TF over GST control)","1.13 fold enrichment (6-mer frequency, TF over GST control)","1.22 fold enrichment (6-mer frequency, TF over GST control)","1.16 fold enrichment (6-mer frequency, TF over GST control)","1.15 fold enrichment (6-mer frequency, TF over GST control)","1.11 fold enrichment (6-mer frequency, TF over GST control)","1.19 fold enrichment (6-mer frequency, TF over GST control)","1.27 fold enrichment (6-mer frequency, TF over GST control)","1.07 fold enrichment (6-mer frequency, TF over GST control)","1.01 fold enrichment (6-mer frequency, TF over GST control)","1.19 fold enrichment (6-mer frequency, TF over GST control)"
ACAAAC,"1.15 fold enrichment (6-mer frequency, TF over GST control)","1.15 fold enrichment (6-mer frequency, TF over GST control)","1.14 fold enrichment (6-mer frequency, TF over GST control)","1.16 fold enrichment (6-mer frequency, TF over GST control)","1.12 fold enrichment (6-mer frequency, TF over GST control)","1.15 fold enrichment (6-mer frequency, TF over GST control)","1.11 fold enrichment (6-mer frequency, TF over GST control)","1.11 fold enrichment (6-mer frequency, TF over GST control)","1.17 fold enrichment (6-mer frequency, TF over GST control)","1.15 fold enrichment (6-mer frequency, TF over GST control)","1.08 fold enrichment (6-mer frequency, TF over GST control)","1.11 fold enrichment (6-mer frequency, TF over GST control)","1.12 fold enrichment (6-mer frequency, TF over GST control)","1.08 fold enrichment (6-mer frequency, TF over GST control)","1.24 fold enrichment (6-mer frequency, TF over GST control)","1.12 fold enrichment (6-mer frequency, TF over GST control)","1.12 fold enrichment (6-mer frequency, TF over GST control)"
